Each structure is given as a SMILES string. Inconclusive results are not listed. The source made the active and inactive calls. Calls follow the shape of the dose curve; as a rule, active = well fitted activation curve with a large enough effect in the repeat runs; inconclusive = weak or mixed curves; inactive = flat fitted curve, though single readings scatter.
% is scaled to controls: 0 for no effect and ±100 for the full control effect.

A short description of the assay: A CellTox Green Cytotoxicity Assay to monitor cytotoxicity in HepG2 cells - 24 hour (AID 1224878). Also: nearly all actives have a fitted effect of over 45% in size. As to conditions: CellTox Green fluorescence; series mostly up to 76.8 µM. The source says:
National Center for Advancing Translational Sciences [NCATS]
NIH Chemical Genomics Center [NCGC]
U.S. Environmental Protection Agency [EPA]
National Institutes of Environmental Health Sciences [NIEHS]
National Toxicology Program [NTP]
Cell-based models are critical for drug discovery. Determining the natural cytotoxic effects resulting from test compounds is an essential research activity. A CellTox Green Cytotoxicity Assay to monitor cytotoxicity in real time of continues cell culture during 40 hours of the compound treatment was used to screen Tox21 10K library compounds in HepG2 cells. CellTox Green Cytotoxicity Assay is a nonlytic, homogeneous, biofluorescent method to measure cytotoxicity in cell culture after experimental manipulation. The assay system uses a proprietary asymmetric cyanine dye that is excluded from viable cells but preferentially stains the dead cell's DNA. […] Viable cells produce no appreciable increases in fluorescence. Therefore, the fluorescence signal produced by the binding interaction with dead cell DNA is proportional to cytotoxicity.
The mixture of HepG2 cell suspension and reagents were dispensed at 600cells/6 ul/well in 1536-well tissue culture treated black solid bottom plates using a Multidrop dispenser. After the assay plates were incubated at a 37 C/5% CO2 incubator for 5 hours, 23 nL of compounds dissolved in DMSO, positive and negative controls was transferred to the assay plate by a pintool work station. The plates were incubated at 37 C for 40 hours. The fluorescence intensity were measured at 0h, 8h, 16h, 24h, 32h and 40h time points using ViewLux plate reader during compound treatment.
As for `CCCCN1C=CN(C)C1`, the cytotoxicity is -16.6% [at 15.8 µM] (inactive).
Turning to `CCN(C=O)CC`, the outcome was inactive.
On the same count and under the same terms, in the case of `C[N+]1(C)CCCC(OC(=O)C(O)(c2ccccc2)c2ccccc2)C1` (stereo not given) it was “inactive”; in that of `Nc1ccn([C@@H]2O[C@H](CO)[C@@H](O)[C@@H]2O)c(=O)n1`, “inactive”; in that of `CC(C)C(=O)OC(=O)C(C)C`, “inactive”.
On the same count and under the same terms, in the case of `CNCCO` it was “inactive”.
The same measure, in the same setting: in the case of `Cc1ncc([C@@H](CCCCCCc2ccc3c(n2)NCCC3)CC(=O)O)cn1` it was “inactive”; in that of `CC(=O)N1C[C@H](O)C[C@H]1C(=O)O`, “inactive”; in that of `CCOc1ccc2nc(S(N)(=O)=O)sc2c1`, “inactive”.
`CC(=O)c1ccccc1[N+](=O)[O-]`: the result was inactive.
Still for that read-out and setting: in the case of `NO` it was “inactive”.
Still for that read-out and setting: in the case of `C=CCCCCCCCCC(=O)OCC` it was “inactive”.
Same read-out and setting: then `CC(C)COC(=O)c1ccc(N)cc1`, with “inactive”.
As to `CCOC(=O)CCC(=O)OCC`, the call was inactive.
Same read-out and setting: in the case of `NC(CCC(=O)O)C(=O)O` (stereo not given) it was “inactive”; in that of `CC(C)C1CCC(O)CC1` (stereo not given), “inactive”.
Regarding `[Ca+2]`, the molecule was called inactive.
Consider `C=CC(=O)OCCCl`, for which the call was inactive.
Same read-out and setting: then `COC(=O)C1=C(C)NC(C)=C(C(=O)OC(C)C)C1c1cccc2nonc12` (stereo not given), with “inactive”; and `CC(C)NNC(=O)c1ccncc1`, with “inactive”; and `Nc1ccn([C@@H]2O[C@H](CO)[C@@H](O)C2O)c(=O)n1` (stereo not given in full), with “inactive”.
Turning to `CCCCCC(=O)OCCc1ccccc1`, the result was inactive.
Same read-out and setting: in the case of `CCOC(=O)OC(C)OC1=C(C(=O)Nc2ccccn2)N(C)S(=O)(=O)c2ccccc21` (stereo not given) it was “inactive”; in that of `CC/C=C\CCOC(C)OCC` (stereo not given), “inactive”.
On to `Cc1cc(C)c(N=Nc2c(O)c(S(=O)(=O)O)cc3cc(S(=O)(=O)O)ccc23)cc1C`, for which the cytotoxicity is -2.84% [at 6.97 µM] (inactive).
For the molecule `O=C1CCCCCCCCCCCCCCO1`, the result was inactive.
The same measure, in the same setting: then `C[C@@H]1C[C@H]2[C@@H]3C[C@H](F)C4=CC(=O)C(Cl)=C[C@]4(C)[C@@]3(F)[C@@H](O)C[C@]2(C)[C@@]1(O)C(=O)CO`, with “inactive”; and `CCCCCCCCCCCCSC`, with “inactive”.
For the molecule `CN1C(C)(C)CC(O)CC1(C)C`, the result was inactive.
The same measure, in the same setting: then `CC1=C(C/C=C(\C)CCC[C@H](C)CCC[C@H](C)CCCC(C)C)C(=O)c2ccccc2C1=O`, with “inactive”.
On the same count and under the same terms, in the case of `Nc1ccncc1N` it was “inactive”; in that of `CC(=O)Nc1ccc(OCC(O)CNC(C)C)cc1` (stereo not given), “inactive”.
With `CC(C)=CCC/C(C)=C/C#N`, the call was inactive.
For the molecule `CC(C)(CCC(=O)O)C(=O)O`, the result was inactive.
As for `CN(C)C(=O)Oc1cccc([N+](C)(C)C)c1`, the molecule was called inactive.
`COC(=O)Nc1ccc(Cl)c(Cl)c1`: the call was inactive.
Same read-out and setting: in the case of `CC(C)CC(C)(N)C#N` (stereo not given) it was “inactive”.
In the case of `CC(C)(C)C(=O)Oc1ccc(S(=O)(=O)Nc2ccccc2C(=O)NCC(=O)O)cc1`, the molecule was called inactive.
Same read-out and setting: in the case of `COc1cc(C(=O)NCc2ccc(OCCN(C)C)cc2)cc(OC)c1OC` it was “inactive”; in that of `CC(COc1ccccc1)NN` (stereo not given), “inactive”.

These data come from PubChem BioAssay (Tox21).
